SMILES strings stand for the structures. Values joined by “and” are separate entries in the source; they are usually repeats but may differ in a detail not shown here. Equal entries are not always repeated. Out of some 16,000 compounds screened, about 4,000 (25%) were called active. Roughly 26% stayed inconclusive and do not appear here. The call rests on the fitted dose curve; in most records, active means well fitted curve in the direction sought with a large enough effect; inconclusive means small, poorly fitted or top-dose-only effect, or effect the other way; inactive means no such curve, though single readings can be large or run the other way. A selection follows. Some compounds were tested as several samples or in several runs, with calls that do not always agree. Peptide text beside a SMILES is read from it. * marks the point of attachment. Cbz = O=C(OCc1ccccc1)*
On the % scale 0 is the no-effect control and ±100 the full control effect.

In the experiment the target is Cytochrome P450 2C9 (Homo sapiens) (UniProt P11712). The experiment can be described thus: Cytochrome panel assay with activity outcomes. As to conditions: recombinant CYP, pro-luciferin dealkylation, luminescence, p450-cyp2c9; series mostly up to 57.1 µM; activity, negative = inhibition: at the top concentration.
Sequence of Cytochrome P450 2C9 (Homo sapiens) (P11712 whole entry, looked up): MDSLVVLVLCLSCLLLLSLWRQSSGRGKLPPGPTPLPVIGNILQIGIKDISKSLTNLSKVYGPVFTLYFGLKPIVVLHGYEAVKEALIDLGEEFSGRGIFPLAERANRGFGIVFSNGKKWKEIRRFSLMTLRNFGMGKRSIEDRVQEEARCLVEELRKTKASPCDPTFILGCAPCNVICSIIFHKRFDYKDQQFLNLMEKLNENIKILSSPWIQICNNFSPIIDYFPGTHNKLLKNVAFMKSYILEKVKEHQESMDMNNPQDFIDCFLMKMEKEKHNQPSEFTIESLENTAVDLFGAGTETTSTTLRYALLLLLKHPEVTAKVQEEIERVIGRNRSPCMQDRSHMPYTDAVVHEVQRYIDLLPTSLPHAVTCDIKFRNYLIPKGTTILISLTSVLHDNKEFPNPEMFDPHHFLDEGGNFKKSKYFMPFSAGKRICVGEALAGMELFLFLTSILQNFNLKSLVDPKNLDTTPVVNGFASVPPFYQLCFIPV
Consider `COC(=O)C(CC(C)C)NC(=O)C(N)Cc1ccccc1` (stereo not drawn) (H-Phe-Leu-OMe; configuration not given here), for which the “activity, negative = inhibition” value was 12.9% (inactive).

For `COC(=O)CCC(NC(=O)OCc1ccccc1)C(=O)NC(CC(C)C)C(=O)OC` (stereo not given) (Cbz-Glu(OMe)-Leu-OMe; configuration not given here), the AC50 was 0.355 µM (active).

`O=C(NCCCN1CCCCCC1)C1CC(=O)N(CCc2ccccc2)C1` (stereo not given): the “activity, negative = inhibition” value was -5.16% (inactive).

Consider `N[C@@H](Cc1ccccc1)C(=O)O`, for which the “activity, negative = inhibition” value is 13.9% [at 11.4 µM] (inactive).

With `N#Cc1cccc(-c2nccc(NCc3cccnc3)n2)c1`, the activity, negative = inhibition is -11.5% [at 2.29 µM] (inactive).

For `COCCNc1nc(-c2ccccc2OC)nc2ccccc12`, the “activity, negative = inhibition” value is 5.14% [at 2.29 µM] (inactive).

`C[C@@H](CCCCC(=O)Nc1ccc(C(F)(F)F)cc1)NCCc1cnc[nH]1`: the AC50 is 7.94 µM (active).

Consider `CC(=NC1CCCCC1)c1ccccc1O`, for which the “activity, negative = inhibition” value was -0.794% [at 11.4 µM] (inactive).

For the compound `COc1cccc(-c2cc(N(C)Cc3ccco3)ncn2)c1`, the activity, negative = inhibition was -6.29% [at 2.29 µM] (inactive).

In the case of `O=C(Nc1ccccc1-c1nc2ccccc2[nH]1)c1ccc(S(=O)(=O)N2CCCCC2)cc1`, the AC50 is 2 µM (active).

In the case of `CN[C@]1(C)[C@H]2CC[C@@H](C2)C1(C)C`, the “activity, negative = inhibition” value was -5.41% [at 25.6 µM] (inactive).

`Cc1ccc(S(=O)(=O)Nc2nc3ccccc3nc2N2CCc3ccccc3C2)cc1`: the AC50 was 0.251 µM (active).

Take `O=C(c1cccc(F)c1)N1CCC2(CC1)CCN(c1cccc(-c3ccccc3)c1)CC2`: the “activity, negative = inhibition” value was -3.94% (inactive).

Turning to `CS(=O)(=O)N1CCC2(CC1)CN(C(=O)Nc1cccc(C#N)c1)C2`, the “activity, negative = inhibition” value was -4.82% (inactive).

With `N/N=C1/c2ccccc2N[C@H]1OC(=O)Nc1cccc(Cl)c1`, the activity, negative = inhibition was -11.6% [at 11.4 µM] (inactive).

For `COc1c(Cl)cc(Cl)cc1CNCCNCC(C)O` (stereo not given), the “activity, negative = inhibition” value was 15.2% (inactive).

As for `CC1CC(=O)c2cnc(N)nc2C1` (stereo not given), the “activity, negative = inhibition” value is -14.6% (inactive).

As to `COCCNc1cc(-c2ccccc2C(F)(F)F)ncn1`, the activity, negative = inhibition was 6.38% [at 2.29 µM] (inactive).

As to `Cc1cccc(CNc2ncncc2-c2ccccc2Cl)c1`, the activity, negative = inhibition was 7.19% [at 2.29 µM] (inactive).

For the compound `CC(Oc1ccccc1)C(=O)Nc1nc2c(s1)C(=O)CC(C)(C)C2` (stereo not given), the AC50 is 6.31 µM (active).

As for `COc1ccc(-c2nc3cnc(N4CCNCC4)nc3n(CCc3ccccc3)c2=O)cc1`, the AC50 was 3.98 µM (active).

For `O=C(O)c1ccc(NCc2nc3cc4ccccc4cc3[nH]2)cc1`, the “activity, negative = inhibition” value is 8.12% [at 11.4 µM] (inactive).

For the compound `N#Cc1cccc(-c2nc(NCCN3CCOCC3)c3ccccc3n2)c1`, the activity, negative = inhibition was 5.64% [at 2.29 µM] (inactive).

As to `CC(C)N(Cc1ccccc1)S(=O)(=O)c1n[nH]c(C(C)(C)C)n1`, the AC50 is 3.98 µM (active).

As to `O=C(c1cnccn1)N1CCC2(CC1)CCN(c1ncccn1)CC2`, the “activity, negative = inhibition” value was 4.53% (inactive).

Take `NNC(=O)c1ccc[n+](CCc2ccccc2)c1`: the activity, negative = inhibition was -1.12% [at 11.4 µM] (inactive).

As for `CC(=O)Nc1ccc(-c2cc(C(=O)O)c3cc4ccccc4cc3n2)cc1`, the activity, negative = inhibition was 4.42% [at 11.4 µM] (inactive).

For the compound `C=CCCC(=O)Nc1nc(C)c(-c2csc(Nc3ccc(Cl)cc3)n2)s1`, the AC50 was 10 µM (active).

Consider `COc1ccc(-n2c(-c3cnccn3)n[nH]c2=S)cc1`, for which the “activity, negative = inhibition” value is -11.4% (inactive).

Regarding `N[C@@H](C(=O)O)c1cc(O)ccc1Cl`, the “activity, negative = inhibition” value is 24.1% (inactive).

Take `CCCC[C@@H]1C[C@H]1C(NC(=O)c1cccnc1)c1ccc(Cl)cc1` (stereo not given in full): the AC50 was 12.6 µM (active).

For `CCn1c(-c2ccccc2Cl)nn(CC(=O)Nc2ccc(OC)cc2)c1=S`, the AC50 is 2.24 µM (active).

Regarding `COc1ccccc1N1CCN(C[C@@H](C(=O)NC(C)(C)C)c2ccccc2)CC1`, the “activity, negative = inhibition” value was 9.59% (inactive).

On to `CCn1c(CC(=O)Nc2ccc(C)cc2)nnc1SCC(=O)NCCc1ccccc1`, for which the AC50 is 15.8 µM (active).

`O=C(O)/C=C/C(=O)Nc1ccc(F)cc1F`: the “activity, negative = inhibition” value was -8.84% (inactive).

On to `OC(COc1ccc(OCC(O)CN2CCCCCC2)cc1)CN1CCCCCC1` (stereo not given), for which the “activity, negative = inhibition” value was -0.623% (inactive).

Turning to `N#C/C(=C\Nc1ccccn1)C(=O)c1ccco1`, the AC50 is 3.16 µM (active).

As to `Cc1noc(C)c1C(=O)N1CCC2(CCCN(c3ccccc3)C2)CC1`, the “activity, negative = inhibition” value is 9.43% (inactive).

Regarding `CCOC(=O)N1CCN(C(=O)c2oc3ccc(S(=O)(=O)N4CCCCC4)cc3c2C)CC1`, the AC50 is 10 µM (active).

With `CCOc1cc(C2NN=C(c3ccccc3)S2)ccc1OCc1ccccc1Cl` (stereo not given), the AC50 was 8.91 µM (active).

For `CCOC(=O)C1CCN(C(=O)C2CCN(S(=O)(=O)N3CCCC3)CC2)CC1`, the “activity, negative = inhibition” value was -26.3% (inactive).

In the case of `COc1cccc(CNCc2ccc(SC)cc2)c1OC`, the “activity, negative = inhibition” value was -20% (inactive).

As to `O=c1c(-c2cccs2)nc2cnc(Oc3ccccc3)nc2n1C1CC1`, the AC50 is 3.16 µM (active).

With `CC(=O)OC[C@@H]1O[C@@H](O/N=C2/C[C@@H](O)[C@@H](O)[C@@H]3[C@@H]4C(=O)N([C@@H](C)c5ccccc5)C(=O)[C@H]4CC[C@@H]23)[C@H](OC(C)=O)[C@H](OC(C)=O)[C@@H]1OC(C)=O`, the activity, negative = inhibition was 16.3% [at 11.4 µM] (inactive).

For `CN(C)CCC[C@@]1(c2ccc(F)cc2)OCc2cc(C#N)ccc21`, the AC50 entry is “inactive and 3.16 µM (active)”.

The term AC50 denotes the midpoint of the concentration-response curve, whichever way the signal moves.

(Values after PubChem BioAssay AID1851 (National Center for Advancing Translational Sciences (NCATS), 2009).)
